This passage reports Potency and activity change, negative = inhibition results from PubChem BioAssay (NCATS).

Inconclusive results are not listed. Where a call stands in place of a potency, no number is given. The source made the active and inactive calls. Calls come from the whole dose curve.

The nature of assay [1]: Cytotoxicity counterscreen for inhibitors of SARS-CoV-2 cell entry (AID 1645845). Note: nearly all actives have a fitted effect of over 50% in size. The essentials: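 HEK293-ACE2 cells (Expi293F stably expressing human ACE2) seeded overnight, then compound for 1 h plus 48 h at 37C. Viability as ATP content by luminescence; normalized to wells with cells and media-only wells.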
On the technique in general: A counterscreen serves to expose hits that act by an unwanted route or on another target.

Assay [2] in a line: Primary qHTS to identify inhibitors of SARS-CoV-2 cell entry (AID 1645846). Note: nearly all actives have a fitted effect of over 45% in size. The note with it: activity change, negative = inhibition: at 57.1 µM (top of the series) unless noted. The essentials: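 HEK293-ACE2 (Expi293F, stable hACE2), 1500 cells/well, o/n 37C; cpd 23 nL pin, 1 h; MLV-PP w/ SARS-CoV-2-S (Wuhan-Hu-1, Δ19 C-term); 48 h 37C; Bright-Glo luminescence; normalized vs S-PP and bald PP.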

`C#C[C@]1(O)CC[C@H]2[C@@H]3CCc4cc(OC)ccc4[C@H]3CC[C@@]21C`: the Potency result in assay [1] and in assay [2] was “inactive” in each case.

For the compound `CCC(CN)=C(c1ccccc1)c1ccccc1`, in assay [1], the Potency result is “inactive”. Besides, the activity change, negative = inhibition in assay [2] came to 2.6%.

As for `CC(C)NCC(O)COc1ccc(COCCOC(C)C)cc1` (stereo not given), the Potency result in assay [1] and in assay [2] was “inactive” in each case.

On to `CN1CCOC(c2ccccc2)c2ccccc2C1` (stereo not given), for which the Potency result in assay [1] and in assay [2] was “inactive” in each case.

With `CC(C)Cc1ccc(C(C)C(=O)OCc2ccccn2)cc1` (stereo not given), the Potency entry in assay [1] is “inactive”. In assay [2], the activity change, negative = inhibition was -13.1%.

On to `CCN(CC)C(=O)C1CN2CCc3cc(OC)c(OC)cc3C2CC1OC(C)=O` (stereo not given), for which the Potency entry in assay [1] and in assay [2] was “inactive” throughout.

Consider `COc1ccc2c(c1)c(CC(=O)OCC(=O)O)c(C)n2C(=O)c1ccc(Cl)cc1`, for which the Potency result in assay [1] and in assay [2] was “inactive” throughout.

In the case of `O=C(c1ccc(F)cc1)C1CCN(CCn2c(=O)[nH]c3ccccc3c2=O)CC1`, the Potency entry in assay [1] is “inactive”. In addition, the activity change, negative = inhibition in assay [2] is -1.25%.

On to `C#CC1(O)CC[C@H]2[C@@H]3CCC4=CCCC[C@@H]4[C@H]3CC[C@@]21C` (stereo not given in full), for which the Potency entry in assay [1] and in assay [2] was “inactive” in each case.

With `CCC1Nc2cc(Cl)c(S(N)(=O)=O)cc2S(=O)(=O)N1` (stereo not given), the Potency result in assay [1] and in assay [2] was “inactive” each time.

As for `C#C[C@]1(O)CC[C@H]2[C@@H]3CCC4=CC(=O)CC[C@@H]4[C@H]3CC[C@@]21C`, the Potency entry in assay [1] is “inactive”. Also, in assay [2], the activity change, negative = inhibition is 3.31%.

On to `COc1ccc2c(c1OC)C(=O)O[C@@H]2[C@H]1c2c(cc3c(c2OC)OCO3)CCN1C`, for which the Potency entry in assay [1] is “inactive”. In addition, the activity change, negative = inhibition in assay [2] is -12.9%.

For `CCOc1ccccc1O[C@H](c1ccccc1)[C@H]1CNCCO1`, the Potency result in assay [1] is “inactive”. Also, in assay [2], the activity change, negative = inhibition is 0.393%.

As to `NC(CSCC(=O)O)C(=O)O` (stereo not given), the Potency result in assay [1] was “inactive”. The activity change, negative = inhibition in assay [2] is 0.853%.

`CCN(CC)CC(=O)OCC(=O)[C@@]1(O)CC[C@H]2[C@@H]3CCC4=CC(=O)CC[C@]4(C)[C@H]3[C@@H](O)C[C@@]21C`: the Potency entry in assay [1] and in assay [2] was “inactive” each time.
